# From ChEMBL document CHEMBL3433997, “St. Jude Leishmania screening dataset” (2016)
# Legend:
# Format in all cases: functional
# [1] = target: Solute carrier family 2, facilitated glucose transporter member 1 (Homo sapiens) (UniProt P11166); experiment: ST_JUDE_LEISH: Cytotoxicity at 2uM final concentration against transgenic Leishmania Mexicana promastigotes LmGLUT1 that are glucose transport deficient and complemented with the human glucose transporter GLUT1. Activity is measured by DNA content using SYBR green in vitro
# [2] = target: Hexose transporter 1 (Plasmodium falciparum) (UniProt O97467); experiment: ST_JUDE_LEISH: Cytotoxicity at 2uM final concentration against transgenic Leishmania Mexicana promastigotes LmPfHT that are glucose transport deficient and complemented with the Plasmodium falciparum hexose transporter. Activity is measured by DNA content using SYBR green in vitro
# [3] = target: Glucose transporter (Leishmania mexicana) (UniProt O61059); experiment: ST_JUDE_LEISH: Cytotoxicity at 2uM final concentration against transgenic Leishmania Mexicana promastigotes LmGT2 that are glucose transport deficient and complemented with the L. Mexicana glucose transporter 2. Activity is measured by DNA content using SYBR green in vitro
# Chain of Solute carrier family 2, facilitated glucose transporter member 1 (Homo sapiens) (P11166 whole entry): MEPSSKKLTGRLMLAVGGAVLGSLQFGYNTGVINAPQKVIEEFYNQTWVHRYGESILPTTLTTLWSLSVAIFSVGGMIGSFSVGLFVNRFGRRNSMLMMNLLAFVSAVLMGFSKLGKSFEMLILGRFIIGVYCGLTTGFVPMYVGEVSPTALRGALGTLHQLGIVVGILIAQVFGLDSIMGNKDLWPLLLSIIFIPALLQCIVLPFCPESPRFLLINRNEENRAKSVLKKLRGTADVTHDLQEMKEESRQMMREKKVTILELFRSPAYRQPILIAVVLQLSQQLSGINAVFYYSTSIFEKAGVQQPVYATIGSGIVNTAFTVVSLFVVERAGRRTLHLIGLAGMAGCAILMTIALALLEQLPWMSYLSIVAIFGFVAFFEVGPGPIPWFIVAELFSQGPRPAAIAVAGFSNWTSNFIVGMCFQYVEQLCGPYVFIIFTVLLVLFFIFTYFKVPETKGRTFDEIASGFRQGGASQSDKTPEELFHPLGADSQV
Structure (SMILES),inhibition [1] [%],inhibition [2] [%],inhibition [3] [%]
CCNc1cc(C(=O)N[C@@H](Cc2ccc(F)c(F)c2)[C@H](O)CNC2CCCCC2)cc(N2CCCCS2(=O)=O)c1,1.98,0.24,0.91
COc1ccc2nccc(NC(=O)N3CCC(NCCOc4cc(F)cc(F)c4)CC3)c2n1,8.02,12.1,-0.77
O=C(NC1CC1)c1cnc(N2CCC(c3ccccc3)CC2)c(Cl)c1,2.86,6.43,3.1
CC(C)=CCc1c(-c2ccc(O)cc2O)oc2c3c(cc(O)c2c1=O)OC(C)(C)C=C3,5.72,4.6,6.57
CCCCc1ccc(-c2c(N)nc(N)nc2CC)cc1,11.5,9.06,8.51
CCCCCc1ccc(N2C(N)=NC(N)=NC2(C)C)cc1,3.51,2.87,4.35
CCOc1cc2ncnc(Nc3ccc(OCc4c(Cl)cccc4Cl)c(OC)c3)c2cc1OCC,4.01,4.16,3.54
CC(C)c1cc(N)c2cc(NC(=O)COCC(=O)Nc3ccc4nc(C(C)C)cc(N)c4c3)ccc2n1,5.18,5.67,5.02
CN(C)CCNC(=O)c1cc2c(-c3ccc(Cl)cc3)nn(C)c2s1,2.62,2.13,1.3
CCNc1cc(C(=O)N[C@@H](Cc2ccccc2)[C@H](O)CNCCc2cccc3ccccc23)cc(N2CCCC2=O)c1,-0.63,-0.02,-1.96
COc1ccc(CNCC(C)(C)c2nc(-c3ccc(Cl)c(O)c3)c(-c3ccncc3)[nH]2)cc1,0.93,0.9,-2.74
O=C(c1cc(OC(F)(F)F)ccc1O)N1CCN(c2ccccc2)CC1,5.08,4.52,7.06
CCNc1cc(C(=O)N[C@@H](Cc2ccccc2)[C@H](O)CNCc2cccc(OC)c2C)cc(N2CCCCS2(=O)=O)c1,1.82,1.66,2.02
Cc1ccc2nc(C)cc(Nc3ccccc3O)c2c1,-0.76,-1.41,-1.03
CC(C)Nc1cc(C(=O)N[C@@H](Cc2ccccc2)[C@H](O)CNC2CCOCC2)c(F)c(N2CCCCS2(=O)=O)c1,6.75,5.16,4.99
C#CCCC(=O)Nc1cccc(-c2cccc(-c3nc4cc(C(F)(F)F)ccc4[nH]3)c2)c1,-2.22,1.99,1.42

Structure (SMILES),inhibition [1] [%],inhibition [2] [%],inhibition [3] [%]
CCN(CC)CCN1C(=O)c2oc3ccc(Cl)cc3c(=O)c2C1c1ccc(SC)cc1 (stereo unspecified),-3.16,-2.27,8.97
O=C(/C=C/c1ccc(Cl)c(Cl)c1)NCCCCCN1CCC(NC(=O)NC2CCCCC2)CC1,1.02,0.4,1.22
Cc1ccc2[nH]c(-c3ccccc3N)cc2c1,3.92,4.5,4.49
O=C(NCCCCN1CCN(c2cccc(Cl)c2Cl)CC1)c1ccc2c(c1)CCN(C1CCC1)CC2,1.09,-1.47,-0.46
CCCN1CCN(Cc2ccc(-c3ccc(-c4nc5ccccc5[nH]4)s3)cc2)CC1,-0.29,2.1,1.19
N#Cc1ccc(CCNc2nccc(-c3cccc(CN4CCNCC4)c3)n2)cc1,12.3,12.8,6.7
FC(F)(F)c1cccc(Nc2nc3nonc3nc2NC2C3CC4CC(C3)CC2C4)c1 (stereo unspecified),3.05,1.79,0.47
COc1ccccc1C1CCN(CCN2CCC(NC(=O)c3ccc(-c4ccc(C#N)cc4)cc3)CC2)CC1,-0.2,2.09,1.89
Cn1nc(C(F)(F)F)c(-c2ccc(Br)cc2)c1NC(=O)Cc1ccccc1F,-1.83,3.22,-2.17
Oc1ccc(-c2cncc(NCc3ccc(F)c(F)c3)c2)cc1,7.16,7.41,7.98
Cn1c(N)cc(-c2ccc(Br)cc2)c2c(=O)nc(N)nc1-2,6.75,4.96,5.76
CC1CCC(C[C@@H](C(=O)N[C@H](C(=O)Nc2nccs2)[C@@H](C)O)[C@H](CCC(F)(F)F)N(O)C=O)CC1 (stereo partly specified),0.36,-2.34,0.78
O=C(Cc1c[nH]cn1)Nc1cccc(-c2cccc(-c3nc4cc(C(F)(F)F)ccc4[nH]3)c2)c1,9.44,12.1,10.4
CCCCCCCCCN(CCC)C(=O)[C@@H]1OC(C(=O)OC(c2ccccc2)c2ccccc2)=C[C@H](NC(=O)OC(C)(C)C)[C@H]1NC(C)=O,2.98,2.98,1.47
CCCC(C)NC[C@@H](O)[C@H](Cc1ccccc1)NC(=O)c1cc(NCC)cc(N2CCCCS2(=O)=O)c1 (stereo partly specified),0.32,0.76,-2.92
OCCN1CCN(Cc2ccc(-c3ccc(-c4nc5ccccc5[nH]4)cc3)cc2)CC1,12.1,9.51,7.18
